Test [1] in a line: NCI Yeast Anticancer Drug Screen. Data for the rad50 strain (AID 155).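 Note: 0% = growth of vehicle-only cultures of the same strain.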 The settings on record: S. cerevisiae rad50 strain growth inhibition, stronger effect = higher value. Put shortly:
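Cells are treated with compound, grown, and their growth is then scored against vehicle-only cultures of the same repair-deficient yeast strain.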

The nature of test [2]: NCI Yeast Anticancer Drug Screen. Data for the mec2-1 strain (AID 157). The note with it: S. cerevisiae mec2-1 strain, stronger effect = higher value. A digest of the protocol:
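Mutant yeast (mec2-1) grown with compound; growth inhibition relative to vehicle control reported.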

A short description of test [3]: NCI Yeast Anticancer Drug Screen. Data for the sgs1 mgt1 strain (AID 161).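 Note: 0% = growth of cultures given vehicle only.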 The settings on record: S. cerevisiae sgs1 mgt1 strain, stronger effect = higher value. Put shortly: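 Growth of a repair-deficient yeast mutant was monitored after compound treatment and expressed as inhibition relative to vehicle-treated cultures.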
The nature of test [4]: NCI Yeast Anticancer Drug Screen. Data for the cln2 rad14 strain (AID 165).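 Note: 0% = growth equal to vehicle treated cultures.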 The note with it: S. cerevisiae cln2 rad14 strain, stronger effect = higher value. Put shortly:
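Readout is yeast growth inhibition versus vehicle-treated controls, using a strain with cln2 and rad14 alterations exposed to compound.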

A short description of test [5]: NCI Yeast Anticancer Drug Screen. Data for the bub3 strain (AID 167). The settings on record: S. cerevisiae bub3 mutant strain, stronger effect = higher value. A digest of the protocol:
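Part of a panel of yeast mutants defective in DNA damage repair or cell cycle regulation. Each strain is grown with compound, and inhibition is calculated relative to solvent-treated cultures.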

A short description of test [6]: NCI Yeast Anticancer Drug Screen. Data for the mlh1 rad18 strain (AID 175). The note with it: S. cerevisiae mlh1 rad18 strain growth inhibition, stronger effect = higher value. A digest of the protocol: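 Genetically defined yeast (DNA repair-deficient) exposed to compounds; growth inhibition determined relative to vehicle.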
[7] abbreviates: at 5.0 µM (retest, dose inferred, filed as 0.5).
The mark [8] stands for this setting: at 50.0 µM (retest, dose inferred, filed as 5.0).

This is part of a sample that, as a whole, favours compounds with a hit. Of some 79,000 tested, about 15% had one in any assay. Unmarked numbers belong to inactive results. The source made the active and inactive calls. Cut-off read from the data, not from the text of the source: active = growth inhibition above about 70%; inactive = the rest.

For `CCCCCCCCNS(=O)(=O)c1ccc(N)cc1`, the growth inhibition in test [1] (setting [7]) is 4%; in test [1] (setting [8]) it was 9%; in test [1] (at 50.0 µM) it was 80.8% (active); in test [2] (setting [7]), 0%; in test [2] (setting [8]), 2%; in test [2] (at 50.0 µM), 25.2%. The growth inhibition in test [3] (setting [7]) is 7%; in test [3] (setting [8]), 2%; in test [3] (at 50.0 µM), 70.5% (active); in test [4] (setting [7]) it was 2%; in test [4] (setting [8]), 0%; in test [4] (at 50.0 µM), 16.8%. The growth inhibition was 1% in test [5] (setting [7]); 0% in test [5] (setting [8]); 61.2% in test [5] (at 50.0 µM); 6% in test [6] (setting [7]); 2% in test [6] (setting [8]); 79.2% (active) in test [6] (at 50.0 µM).
In the case of `C=Nc1ccc2ccccc2c1Cc1c(O)ccc2ccccc12`, the growth inhibition in test [1] (setting [7]) was 7%; in test [1] (setting [8]), 99% (active); in test [1] (at 50.0 µM), 97.2% (active); in test [2] (setting [7]) it was 12%; in test [2] (setting [8]) it was 99% (active); in test [2] (at 50.0 µM), 97.2% (active). The growth inhibition in test [3] (setting [7]) was 8%; in test [3] (setting [8]) it was 99% (active); in test [3] (at 50.0 µM), 97.4% (active); in test [4] (setting [7]) it was -8%; in test [4] (setting [8]) it was 99% (active); in test [4] (at 50.0 µM) it was 96.5% (active). For the same compound, the growth inhibition is 1% in test [5] (setting [7]); 99% (active) in test [5] (setting [8]); 97.5% (active) in test [5] (at 50.0 µM); 11% in test [6] (setting [7]); 99% (active) in test [6] (setting [8]); 96.7% (active) in test [6] (at 50.0 µM).
As to `O=C(NCc1ccccc1)N1CCN(c2ccccc2)C1=O`, the growth inhibition is -3% in test [1] (setting [7]); 3% in test [1] (setting [8]); 47% in test [1] (at 50.0 µM); -3% in test [2] (setting [7]); -5% in test [2] (setting [8]); 2.65% in test [2] (at 50.0 µM). For the same compound, the growth inhibition in test [3] (setting [7]) was -3%; in test [3] (setting [8]), -1%; in test [3] (at 50.0 µM), -2.15%; in test [4] (setting [7]) it was -4%; in test [4] (setting [8]), 13%; in test [4] (at 50.0 µM) it was 36.5%. The growth inhibition in test [5] (setting [7]) is 4%; in test [5] (setting [8]) it was 12%; in test [5] (at 50.0 µM), 6.95%; in test [6] (setting [7]) it was -4%; in test [6] (setting [8]), -4%; in test [6] (at 50.0 µM), 11.7%.
In the case of `CCN(CC)CCNc1ccc(OC)c2cccnc12`, the growth inhibition is 15% in test [1] (setting [7]); 30% in test [1] (setting [8]); 99.3% (active) in test [1] (at 50.0 µM); 1% in test [2] (setting [7]); 9% in test [2] (setting [8]); 99.4% (active) in test [2] (at 50.0 µM). Also, the growth inhibition in test [3] (setting [7]) was 8%; in test [3] (setting [8]) it was 16%; in test [3] (at 50.0 µM) it was 99.3% (active); in test [4] (setting [7]), 5%; in test [4] (setting [8]) it was -2%; in test [4] (at 50.0 µM) it was 98% (active). Further, the growth inhibition is 10% in test [5] (setting [7]); 16% in test [5] (setting [8]); 99.5% (active) in test [5] (at 50.0 µM); 17% in test [6] (setting [7]); 25% in test [6] (setting [8]); 98.8% (active) in test [6] (at 50.0 µM).
Turning to `CN1CCCC(C(=O)OCC(=O)C2(O)CCC3C4CCC5=CC(=O)CCC5(C)C4C(O)CC32C)C1` (stereo not given), the growth inhibition in test [1] (setting [7]) is 13%; in test [1] (setting [8]), 11%; in test [1] (at 50.0 µM), 29.2%; in test [2] (setting [7]), -5%; in test [2] (setting [8]), 0%; in test [2] (at 50.0 µM) it was 5%. For the same compound, the growth inhibition in test [3] (setting [7]) is -7%; in test [3] (setting [8]), 5%; in test [3] (at 50.0 µM), -11%; in test [4] (setting [7]) it was 3%; in test [4] (setting [8]), 8%; in test [4] (at 50.0 µM) it was 38.4%. In addition, the growth inhibition in test [5] (setting [7]) is -7%; in test [5] (setting [8]), 9%; in test [5] (at 50.0 µM) it was 12.4%; in test [6] (setting [7]) it was -3%; in test [6] (setting [8]) it was 35%; in test [6] (at 50.0 µM) it was 42.9%.
As to `COc1ccc2ccccc2c1-c1c(O)ccc2ccccc12`, the growth inhibition in test [1] (setting [7]) was 0%; in test [1] (setting [8]), 80% (active); in test [1] (at 50.0 µM), 93.5% (active); in test [2] (setting [7]), -5%; in test [2] (setting [8]), 71% (active); in test [2] (at 50.0 µM), 95.8% (active). Also, the growth inhibition is -2% in test [3] (setting [7]); 63% in test [3] (setting [8]); 97.2% (active) in test [3] (at 50.0 µM); -5% in test [4] (setting [7]); 72% (active) in test [4] (setting [8]); 93.3% (active) in test [4] (at 50.0 µM). The growth inhibition was -6% in test [5] (setting [7]); 64% in test [5] (setting [8]); 97.9% (active) in test [5] (at 50.0 µM); -8% in test [6] (setting [7]); 78% (active) in test [6] (setting [8]); 96% (active) in test [6] (at 50.0 µM).
For `NC(=S)N/N=C\C12CC3CC(CC(C3)C1)C2`, the growth inhibition is 57% in test [1] (setting [7]); 98% (active) in test [1] (setting [8]); 97.4% (active) in test [1] (at 50.0 µM); 73% (active) in test [2] (setting [7]); 97% (active) in test [2] (setting [8]); 93.7% (active) in test [2] (at 50.0 µM). Also, the growth inhibition in test [3] (setting [7]) was 70% (active); in test [3] (setting [8]) it was 98% (active); in test [3] (at 50.0 µM) it was 92.8% (active); in test [4] (setting [7]), 25%; in test [4] (setting [8]), 97% (active); in test [4] (at 50.0 µM), 71.5% (active). The growth inhibition in test [5] (setting [7]) was 62%; in test [5] (setting [8]) it was 98% (active); in test [5] (at 50.0 µM) it was 95.6% (active); in test [6] (setting [7]) it was 77% (active); in test [6] (setting [8]), 99% (active); in test [6] (at 50.0 µM) it was 96.5% (active).
Regarding `CN1c2ccccc2C(=O)NC1c1ccc([N+](=O)[O-])s1` (stereo not given), the growth inhibition in test [1] (setting [7]) is -9%; in test [1] (setting [8]) it was 53%; in test [1] (at 50.0 µM), 63.5%; in test [2] (setting [7]), 7%; in test [2] (setting [8]) it was 8%; in test [2] (at 50.0 µM) it was 41%. Also, the growth inhibition in test [3] (setting [7]) is -19%; in test [3] (setting [8]), 32%; in test [3] (at 50.0 µM) it was 71.8% (active); in test [4] (setting [7]) it was 11%; in test [4] (setting [8]), 23%; in test [4] (at 50.0 µM) it was 33.4%. The growth inhibition is -47% in test [5] (setting [7]); 35% in test [5] (setting [8]); 57% in test [5] (at 50.0 µM); -22% in test [6] (setting [7]); 63% in test [6] (setting [8]); 73.1% (active) in test [6] (at 50.0 µM).
As for `CN(C)c1ccccc1CCCCCCc1ccccc1N(C)C`, the growth inhibition in test [1] (setting [7]) is 54%; in test [1] (setting [8]) it was 59%; in test [1] (at 50.0 µM), 84% (active); in test [2] (setting [7]) it was 55%; in test [2] (setting [8]) it was 57%; in test [2] (at 50.0 µM), 74.7% (active). In addition, the growth inhibition in test [3] (setting [7]) is 76% (active); in test [3] (setting [8]), 72% (active); in test [3] (at 50.0 µM), 87.8% (active); in test [4] (setting [7]), 79% (active); in test [4] (setting [8]), 82% (active); in test [4] (at 50.0 µM), 85.2% (active). The growth inhibition in test [5] (setting [7]) was 67%; in test [5] (setting [8]), 50%; in test [5] (at 50.0 µM), 80.5% (active); in test [6] (setting [7]) it was 38%; in test [6] (setting [8]) it was 43%; in test [6] (at 50.0 µM), 76.3% (active).
As to `COc1ccc(/C(Cl)=C(\c2ccc(OCCN(C)C)cc2)c2ccc(OC(=O)C(C)(C)C)cc2)cc1`, the growth inhibition is 23% in test [1] (setting [7]); 23% in test [1] (setting [8]); 91.8% (active) in test [1] (at 50.0 µM); 17% in test [2] (setting [7]); 17% in test [2] (setting [8]); 92% (active) in test [2] (at 50.0 µM). In addition, the growth inhibition was 18% in test [3] (setting [7]); 18% in test [3] (setting [8]); 92.3% (active) in test [3] (at 50.0 µM); 10% in test [4] (setting [7]); 10% in test [4] (setting [8]); 60.4% in test [4] (at 50.0 µM). Also, the growth inhibition in test [5] (setting [7]) is 20%; in test [5] (setting [8]) it was 20%; in test [5] (at 50.0 µM) it was 89.4% (active); in test [6] (setting [7]), 1%; in test [6] (setting [8]), 1%; in test [6] (at 50.0 µM), 90% (active).

The values are drawn from PubChem BioAssay (NCI).
